PubChem BioAssay (NCI)
The panel holds about 79,000 compounds, 15% with a hit somewhere; the sample as a whole holds those more often. Active and inactive are the calls of the source. Cut-off read from the data, not from the text of the source: active = growth inhibition above about 70%; inactive = the rest.

Legend:
[1] = NCI Yeast Anticancer Drug Screen. Data for the rad52 strain (AID 147);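 note: 0% = growth of vehicle-treated control cultures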; conditions: S. cerevisiae rad52 mutant growth inhibition, stronger effect = higher value
Outline: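 Yeast strain carrying a DNA damage repair alteration was exposed to test compounds. Growth inhibition was measured relative to vehicle-treated controls.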

[2] = NCI Yeast Anticancer Drug Screen. Data for the wt1 strain (AID 149);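 note: 0% = growth of vehicle-treated wt1 cultures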; conditions: S. cerevisiae wt1 strain (SPY 50644) growth inhibition, stronger effect = higher value
Outline: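 Readout: yeast growth inhibition, normalised to vehicle controls, in the wt1 strain exposed to test compounds.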

[3] = NCI Yeast Anticancer Drug Screen. Data for the rad50EPP+ strain (AID 151);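 note: 0% = growth of vehicle-treated control cultures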; conditions: S. cerevisiae rad50 mutant strain, stronger effect = higher value
Outline: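 Yeast strain carrying rad50 alteration (rad50EPP+) exposed to compounds; growth inhibition measured relative to vehicle-treated controls.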

[4] = NCI Yeast Anticancer Drug Screen. Data for the rad50 strain (AID 155);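 note: 0% = growth of vehicle-only cultures of the same strain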; conditions: S. cerevisiae rad50 strain growth inhibition, stronger effect = higher value
Outline: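 Compounds were tested on a yeast strain with an engineered DNA damage repair alteration; the reported value is growth inhibition normalised to vehicle treatment.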

[5] = NCI Yeast Anticancer Drug Screen. Data for the mec2-1 strain (AID 157); conditions: S. cerevisiae mec2-1 strain, stronger effect = higher value
Outline: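 mec2-1 yeast strain, carrying an alteration in DNA damage repair or cell cycle control, was exposed to compounds; growth inhibition was measured relative to vehicle-treated controls.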

[6] = NCI Yeast Anticancer Drug Screen. Data for the rad14 strain (AID 159);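 note: 0% = growth of vehicle-treated control cultures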; conditions: S. cerevisiae rad14 strain growth inhibition, stronger effect = higher value
Outline: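 Compound-treated yeast with a defined DNA-repair lesion; growth inhibition normalised to vehicle-treated cultures.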

[7] = NCI Yeast Anticancer Drug Screen. Data for the sgs1 mgt1 strain (AID 161);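 note: 0% = growth of cultures given vehicle only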; conditions: S. cerevisiae sgs1 mgt1 strain, stronger effect = higher value
Outline: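 Growth of a repair-deficient yeast mutant was monitored after compound treatment and expressed as inhibition relative to vehicle-treated cultures.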

[8] = NCI Yeast Anticancer Drug Screen. Data for the CLN2oe strain (AID 163);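 note: 0% = growth of vehicle-only control cultures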; conditions: S. cerevisiae CLN2oe strain, stronger effect = higher value
Outline: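 Yeast cells carrying a defined cell-cycle control alteration were exposed to test compounds. Growth inhibition was scored against vehicle-treated control cultures.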

[9] = NCI Yeast Anticancer Drug Screen. Data for the cln2 rad14 strain (AID 165);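 note: 0% = growth equal to vehicle treated cultures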; conditions: S. cerevisiae cln2 rad14 strain, stronger effect = higher value
Outline: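 Yeast carrying cln2 and rad14 alterations (cell cycle control and DNA damage repair) were exposed to compounds. Growth inhibition was measured against vehicle-treated controls.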

[10] = NCI Yeast Anticancer Drug Screen. Data for the bub3 strain (AID 167); conditions: S. cerevisiae bub3 mutant strain, stronger effect = higher value
Outline: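 Growth of a checkpoint-deficient yeast mutant is measured after compound exposure. Values represent inhibition relative to vehicle.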

[11] = NCI Yeast Anticancer Drug Screen. Data for the mlh1 strain (AID 171);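 note: 0% = growth of vehicle-treated control cultures of the same strain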; conditions: S. cerevisiae mlh1 strain growth inhibition, stronger effect = higher value
Outline: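 Yeast carrying a defined genetic alteration in DNA damage repair or cell cycle control were exposed to test compounds. Growth inhibition was measured relative to vehicle-treated controls.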

[12] = NCI Yeast Anticancer Drug Screen. Data for the sgs1 strain (AID 173);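 note: 0% = growth of vehicle-only control cultures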; conditions: S. cerevisiae sgs1 mutant, stronger effect = higher value
Outline: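 Yeast mutant strains carrying defined defects in DNA damage repair or cell cycle control were exposed to test compounds. Growth inhibition was scored against vehicle-treated controls.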

[13] = NCI Yeast Anticancer Drug Screen. Data for the mlh1 rad18 strain (AID 175); conditions: S. cerevisiae mlh1 rad18 strain growth inhibition, stronger effect = higher value
Outline: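 Growth inhibition of the yeast strain was measured after compound exposure and expressed relative to vehicle-treated controls. The strain carries defined defects in DNA damage repair.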

[14] = NCI Yeast Anticancer Drug Screen. Data for the rad18 strain (AID 177); conditions: S. cerevisiae rad18 mutant growth inhibition, stronger effect = higher value
Outline: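 Yeast carrying a defined DNA damage repair alteration were exposed to compounds. Growth inhibition was expressed relative to vehicle-treated controls.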

[15] = NCI Yeast Anticancer Drug Screen. Data for the wt2 strain (AID 169);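 note: 0% = growth of vehicle-treated yeast cultures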; conditions: S. cerevisiae wt2 strain growth inhibition, stronger effect = higher value
Outline: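 Yeast cells were exposed to test compounds, and growth inhibition was measured relative to vehicle-treated controls.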

[16] = at 5.0 µM (retest, dose inferred, filed as 0.5)
[17] = at 50.0 µM (retest, dose inferred, filed as 5.0)

Measured: growth inhibition

O=C1C=CC(=O)N1c1ccc(I)cc1
active: [1]; at 11.0 µM 97% | [1]; at 33.0 µM 99% | [1]; at 100.0 µM 98% | [2]; at 11.0 µM 96% | [2]; at 33.0 µM 99% | [2]; at 100.0 µM 98% | [3]; at 3.7 µM 70% | [3]; at 11.0 µM 99% | [3]; at 33.0 µM 100% | [3]; at 100.0 µM 99% | [4]; at 11.0 µM 96% | [4]; at 33.0 µM 98% | [4]; at 50.0 µM 92% | [4]; at 100.0 µM 98% | [5]; at 11.0 µM 99% | [5]; at 33.0 µM 99% | [5]; at 50.0 µM 93.7% | [5]; at 100.0 µM 100% | [6]; at 11.0 µM 97% | [6]; at 33.0 µM 99% | [6]; at 100.0 µM 98% | [7]; [16] 97% | [7]; [17] 100% | [7]; at 50.0 µM 93.6% | [8]; at 11.0 µM 96% | [8]; at 33.0 µM 100% | [8]; at 100.0 µM 99% | [9]; [17] 100% | [9]; at 50.0 µM 92.1% | [10]; [16] 100% | [10]; at 11.0 µM 98% | [10]; at 33.0 µM 99% | [10]; [17] 99% | [10]; at 50.0 µM 92.4% | [10]; at 100.0 µM 98% | [11]; at 11.0 µM 98% | [11]; at 33.0 µM 100% | [11]; at 100.0 µM 99% | [12]; at 3.7 µM 76% | [12]; at 11.0 µM 100% | [12]; at 33.0 µM 100% | [12]; at 100.0 µM 100% | [13]; [17] 72% | [13]; at 50.0 µM 92.2% | [14]; at 33.0 µM 99% | [14]; at 100.0 µM 99%
inactive: [1]; at 1.2 µM 12% | [1]; at 3.7 µM 26% | [2]; at 1.2 µM -9% | [2]; at 3.7 µM 33% | [3]; at 1.2 µM 59% | [4]; at 1.2 µM 21% | [4]; at 3.7 µM 37% | [4]; [16] 26% | [4]; [17] 54% | [5]; at 1.2 µM 12% | [5]; at 3.7 µM 41% | [5]; [16] 31% | [5]; [17] 65% | [6]; at 1.2 µM 11% | [6]; at 3.7 µM 28% | [8]; at 1.2 µM 13% | [8]; at 3.7 µM 26% | [9]; [16] 56% | [10]; at 1.2 µM 5% | [10]; at 3.7 µM 15% | [11]; at 1.2 µM 13% | [11]; at 3.7 µM 40% | [12]; at 1.2 µM 29% | [13]; [16] 17% | [14]; at 1.2 µM 27% | [14]; at 3.7 µM 35% | [14]; at 11.0 µM 49%

C=C(CCCO)[C@@H]1CC[C@@](C)(O)[C@H]1C
active: [4]; [17] 90% | [5]; [17] 93%
inactive: [1]; at 1.2 µM -7% | [1]; at 3.7 µM -9% | [1]; at 11.0 µM -13% | [1]; at 33.0 µM -8% | [1]; at 100.0 µM -12% | [2]; at 1.2 µM -25% | [2]; at 3.7 µM -33% | [2]; at 11.0 µM -29% | [2]; at 33.0 µM -34% | [2]; at 100.0 µM -35% | [3]; at 1.2 µM -38% | [3]; at 3.7 µM -32% | [3]; at 11.0 µM -54% | [3]; at 33.0 µM -38% | [3]; at 100.0 µM -48% | [4]; at 1.2 µM -5% | [4]; at 3.7 µM -7% | [4]; [16] 38% | [4]; at 11.0 µM -16% | [4]; at 33.0 µM -17% | [4]; at 50.0 µM 49% | [4]; at 100.0 µM -33% | [5]; at 1.2 µM -53% | [5]; at 3.7 µM -39% | [5]; [16] 44% | [5]; at 11.0 µM -48% | [5]; at 33.0 µM -41% | [5]; at 50.0 µM 68.2% | [5]; at 100.0 µM -34% | [6]; at 1.2 µM -51% | [6]; at 3.7 µM -43% | [6]; at 11.0 µM -37% | [6]; at 33.0 µM -35% | [6]; at 100.0 µM -56% | [7]; [16] -1% | [7]; [17] -9% | [7]; at 50.0 µM 55.5% | [8]; at 1.2 µM -24% | [8]; at 3.7 µM -13% | [8]; at 11.0 µM -27% | [8]; at 33.0 µM -25% | [8]; at 100.0 µM -35% | [9]; [16] 46% | [9]; [17] 28% | [9]; at 50.0 µM 9.15% | [10]; at 1.2 µM -17% | [10]; at 3.7 µM -6% | [10]; [16] 18% | [10]; at 11.0 µM -12% | [10]; at 33.0 µM -9% | [10]; [17] -1% | [10]; at 50.0 µM 55.5% | [10]; at 100.0 µM -12% | [15]; at 1.2 µM -30% | [15]; at 3.7 µM -27% | [15]; at 11.0 µM -33% | [15]; at 33.0 µM -30% | [15]; at 100.0 µM -23%
